Test results as given in ChEMBL document CHEMBL5308504, “Tm Shift (DSF) assay results for EUbOPEN Chemogenomics Library” (2023).
Where “and” joins values, the source holds several entries; their conditions need not be identical. Identical values can stand only once.

target: Bromodomain-containing protein 4 (Homo sapiens) (UniProt O60885); details: Compound concentration 20.0 uM, Protein concentration 2.0 uM, Result type QC Liability

Row | Compound | ΔTm
1 | CC(=O)N(CCN(C)C)c1ccc(N/C(=C2\C(=O)Nc3cc(Cl)ccc32)c2ccccc2)cn1 | -1.57 °C
2 | CCO[C@@H](Cc1ccc(OCCc2ccc(OS(C)(=O)=O)cc2)cc1)C(=O)O | -0.9 °C
3 | C[C@@H]1CN(CC(=O)N2CC(C)(C)c3nc(CO)c(Cc4ccc(F)cc4)cc32)[C@@H](CN2CCOC[C@H]2C)CN1 | -1.96 °C
4 | C[C@@H]1COCCN1c1cc(=O)n2c(n1)N(Cc1cncc(Cl)c1)[C@H](C(F)(F)F)CC2 | -0.07 °C
5 | O=C(NCc1ccc(F)cc1)C1CCN(S(=O)(=O)c2cc(Cl)cc(Cl)c2)CC1 | -0.4 °C
6 | COc1ccc(N(C(=O)Nc2c(C)cccc2C)c2cc(Nc3ccc(N4CCN(C)CC4)cc3)ncn2)c(OC)c1 | 2.62 °C
7 | CN1CCCN(C(=O)c2cccc(-c3ccc(/C=C4/C(=O)Nc5ccc(Cl)cc54)o3)c2)CC1 | -4.14 °C
8 | CC(C(=O)Nc1cc(C#N)ccc1CCCC(=O)O)c1ccc(F)c2ccccc12 (centres undefined) | -0.24 °C
9 | Cc1ccc2c(NS(=O)(=O)c3ccccc3Cl)cccc2c1Oc1ncccc1-c1ccnc(N[C@H]2CCCNC2)n1 | 0.99 °C
10 | CC(=O)N1CCC(c2ccc(C(=O)NC(=N)N)cc2C(F)(F)F)CC1 | -0.62 °C
11 | O=C1NC(=NCc2cccs2)SC1=Cc1ccc2ncccc2c1 | 0.38 °C
12 | C[C@H](NC(=O)c1cc(Cl)ccc1Oc1ccc(F)cc1)c1ccc(C(=O)O)cc1 | -0.23 °C
13 | Cn1c(C2(NC(=O)c3ccc(NCC4CCCCC4)nc3)CCC2)nc2ccc(/C=C/C(=O)O)cc21 | 0.73 °C
14 | Cc1cc(Cn2c(N3CC4(CNC4)C3)nc3c(N4CCN(C)CC4)cc(Cl)cc32)cc(C)c1F | -1.49 °C
15 | C[S+](C)[O-] | 0 °C (2×) and -2.05 °C
16 | Cc1ccc(NS(=O)(=O)c2ccc3c(c2)C2C=CCC2C(c2ccc(C(=O)O)cc2)N3)cc1C (centres undefined) | -2.09 °C
17 | N[C@@H]1CCCN(c2c(/C=C3\SC(=O)NC3=O)cccc2-c2ccccc2)C1 | -2.91 °C
18 | Cc1cc(NC(=O)c2cccc(NC(=O)/C=C/CN(C)C)c2)ccc1Nc1nccc(-c2cccnc2)n1 | -1.31 °C
19 | CCc1cc2c(cc1N1CCC(N3CCOCC3)CC1)C(C)(C)c1[nH]c3cc(C#N)ccc3c1C2=O | -2.92 °C
20 | O=C(O)c1cc(-c2ccccc2)ccc1O | -1.31 °C

Row | Compound | ΔTm
21 | CCCCCNC(=O)N1CCC(CN(Cc2ccc(Cl)cc2)Cc2ccc([N+](=O)[O-])s2)C1 (centres undefined) | -2.51 °C
22 | NCCCc1c(C(=O)O)[nH]c2ccc(C(=O)Nc3ccccc3)cc12 | -2.73 °C
23 | CC[C@@H](CO)Nc1nc(Nc2cccc(NC(=O)C(C)(C)C)c2)ncc1F | -2.22 °C
24 | C[C@@]1(Cc2ccc(C#N)cc2)C(=O)N(c2cc(Cl)cc(Cl)c2)c2ncc(C(=O)NC3(c4nc(C5CCC5)no4)CC3)n21 | 10.3 °C
25 | CNC(=O)c1cccc(-c2ccc3c(N4CCOC[C@@H]4C)nc(N4CCOC[C@@H]4C)nc3n2)c1 | -1.42 °C
26 | Cc1cc(OCCC(C)(C)O)cc(C)c1-c1ccc(F)c2c1CC[C@H]2Oc1ccc2c(c1)OC[C@H]2CC(=O)O | -2.75 °C
27 | COC1(C#Cc2ccc(Cl)c(-c3ncc4c(n3)-c3sc(NC(C)=O)nc3CC4)c2)CCN(C)CC1 | -2.24 °C
28 | COc1ccc(Br)cc1S(=O)(=O)NC(=O)/C=C/c1cc(Cl)ccc1Cc1ccc2ccccc2c1 | -4.74 °C
29 | O=C(Nc1cccc(C(F)(F)F)c1)c1cccc(-n2cc(-c3ccco3)nn2)c1 | -12.8 °C
30 | Fc1ccc(Cl)cc1-c1nc(Nc2ccncc2)c2nccnc2n1 | -2.28 °C
31 | CCOC(=O)c1cc2cc(-c3cc(C(=O)NCc4ccc(C(=O)O)cc4)nn3C)ccc2[nH]1 | -0.14 °C
32 | COCCN1CCN(CCn2ccc(Nc3ncc4c(n3)-c3c(nn(C)c3-c3ccccc3)C[C@H]4C)n2)CC1 | -1.68 °C
33 | CC[C@H](NC(=O)[C@H](C)NC)C(=O)N1C[C@@H](O)C[C@H]1Cc1c(-c2[nH]c3cc(F)ccc3c2C[C@@H]2C[C@H](O)CN2C(=O)[C@H](CC)NC(=O)[C@H](C)NC)[nH]c2cc(F)ccc12 | -3.47 °C
34 | O=C(O)Cc1cc(I)c(Oc2ccc(O)c(I)c2)c(I)c1 | -5.23 °C
35 | CNC(=O)c1ccc2c(c1)NC(=O)/C2=C(\Nc1ccc(CN2CCCCC2)cc1)c1ccccc1 | -3.03 °C
36 | COC(=O)c1sccc1S(=O)(=O)Nc1ccc(Nc2ccccc2)cc1OC | -3.85 °C
37 | CCCCC[C@H](O)/C=C/[C@H]1[C@H](O)CC(=O)[C@@H]1CCCCCCC(=O)O | -1.54 °C
38 | CC(C)(C#Cc1ccc(NC(=O)COc2ccccc2C(=O)c2ccccc2)c(Cl)c1)C(=O)O | 0.63 °C
39 | CN[C@@H](C)C(=O)N[C@H]1CN(C(=O)CC(C)C)CC[C@H]2CC[C@@H](C(=O)NC(c3ccccc3)c3ccccc3)N2C1=O | -2.41 °C
